Experimental data taken from PubChem BioAssay (EPA / NIEHS).
The source made the active and inactive calls. Rule for the calls: active = hit-call score of the fitted dose curve at least 0.9, where 1 is the maximum; inactive = score below 0.9.

Assay: APR_HepG2_CellCycleArrest_1hr: Apredica 1-hour HepG2 Assay for Cell Cycle Arrest (AID 2282666)
Settings: high-content imaging, actives raise or lower the signal
Method: APR_HepG2_1hr is a cell-based, multiplexed-readout assay that uses HepG2, a human liver cell line, with measurements taken at 1 hour after chemical dosing in a 384-well plate.APR_HepG2_CellCycleArrest_1hr is one of 10 assay component(s) measured or calculated from the APR_HepG2_1hr assay. It is designed to make measurements of cell phenotype, a form of morphology reporter, as detected with fluorescence intensity signals by HCS Fluorescent Imaging technology.Data from the assay component APR_HepG2_CellCycleArrest_1hr was analyzed into 1 assay endpoint. This assay endpoint, APR_HepG2_CellCycleArrest_1hr, was analyzed with bidirectional fitting relative to DMSO as the negative control and baseline of activity. Using a type of morphology reporter, measures of all nuclear dna for gain or loss-of-signal activity can be used to understand the signaling at the pathway-level as they relate to the gene . Furthermore, this assay endpoint can be referred to as a primary readout, because this assay has produced multiple assay endpoints where this one serves a signaling function. To generalize the intended target to other relatable targets, this assay endpoint is annotated to the cell cycle intended target family, where the subfamily is arrest.
Cells were treated with dimethyl sulfoxide (DMSO) as a solvent control at a final concentration of 0.5% v/v or with compounds in DMSO with a resulting final DMSO concentration of 0.5% v/v. Compound treatment was done at concentrations of 0.39, 0.78, 1.56, 3.12, 6.24, 12.5, 25, 50, 100, and 200 uM in duplicate on each plate. Cells were treated with compounds for 1, 24, or 72 hr. Carbonyl […] m-chloro-phenylhydrazone (CCCP) and taxol were used as positive controls for mitochondrial function and cytoskeletal stability, respectively; DMSO served as the negative control for this experiment. Cells were fixed by the direct addition of 50 uL formaldehyde in Hank's Balanced Salt Solution (HBSS) to a final concentration of 3.7%. After incubation in the fixation medium for 30 min at room temperature (293-298 K), cells were rinsed twice with HBSS and treated with cell permeabilization buffer (16 uL of 0.5% Triton X-100) for 10 min at room temperature (293-298 K) before labeling. For mitochondrial membrane potential and mitochondrial measurements, pre-fixed cells were incubated with 50 uL of MitoTracker Red CMXRos (Invitrogen) at a concentration of 250 nM for 30 min before fixation. In the remaining cases, post-fixed cells were labeled by incubation with a multiplexed mixture of primary antibodies in HBSS for 60 min at room temperature (293-298 K) to detect immunoreactivity of c-Jun (1:500), phospho-histone H3 (1:100), phospho-histone H2A.x (1:200), p53 (1:400), alpha-tubulin (1:200) and Hoechst 33342 (2 ug/mL). Cells were labeled for multiplexed imaging on two separate plates: a) Hoechst 33342, MitoTracker Red, phospho-histone H3, and alpha-tubulin, and b) Hoechst 33342, phospho-histone H2A.x, and c-Jun. A final rinse with HBSS (50 uL) was performed before analysis. The primary and secondary antibodies for the proteins were phospho-histone H3 (rabbit anti-phospho-histone H3 and FITC-donkey anti-rabbit IgG), phospho-histone H2A.x (mouse anti-phospho-histone H2A.x and FITC-donkey anti-mouse IgG), c-Jun (rabbit anti-phospho-c-Jun and Cy3-donkey anti-rabbit IgG), p53 (sheep anti-p53 and Cy5-donkey anti-sheep IgG), alpha-tubulin (mouse anti-alpha-tubulin and Cy5-donkey anti-mouse IgG). These antibodies are available as the CellCiphr HepG2 assay kit (Millipore).Digital images of each well were captured using a Cellomics ArrayScan VTI (Thermo Scientific Cellomics) (0.8 NA objective, 0.63x optical coupler, and XF-93 filter set) at 20x magnification. The images were acquired using the autofocus feature of the ArrayScan instrument, which entails the following steps. First, the camera focuses on channel 1 (Hoechst 33342), where nuclei are identified. Second, a Z offset of 1 um is used for capturing mitochondria (MitoTracker Red). […]

SMILES	outcome
CCC(O)=C1C(=O)CC(C(=O)O)CC1=O (stereo not given)	inactive
CCCN(CCC)C(=O)SCC	inactive
COC(=O)CSc1cc(N=c2sc(=O)n3n2CCCC3)c(F)cc1Cl	inactive
CCC(C)OC(=O)N1CCCCC1CCO (stereo not given)	inactive
c1ccc(Nc2ccccc2)cc1	inactive
O=C(O)C1(C(=O)Nc2ccc(Cl)cc2Cl)CC1	inactive
CCCN(CCC)c1c([N+](=O)[O-])cc(C(F)(F)F)c(N)c1[N+](=O)[O-]	inactive
COC(=O)c1ccc(CNS(C)(=O)=O)cc1S(=O)(=O)NC(=O)Nc1nc(OC)cc(OC)n1	inactive
CCNc1nc(N)nc(Cl)n1	inactive
C#CCOC(=O)[C@@H](C)Oc1ccc(Oc2ncc(Cl)cc2F)cc1	inactive
Oc1ccc(C(c2ccc(O)cc2)C(Cl)(Cl)Cl)cc1	inactive
S=C(S)NCCNC(=S)S.[Mn+2].[S-]C([S-])=NCCN=C([S-])[S-].[Zn+2]	inactive
c1ccc2[nH]c(-c3cscn3)nc2c1	inactive
CCCCCOC(=O)COc1cc(N2C(=O)C3=C(CCCC3)C2=O)c(F)cc1Cl	inactive
CCSC(=O)N(CC(C)C)CC(C)C	inactive
COC(=O)c1ccccc1S(=O)(=O)NC(=O)Nc1nc(OC(F)F)cc(OC(F)F)n1	inactive
COc1c(Cl)ccc(Cl)c1C(=O)O	inactive
COC(=O)c1cccc(C)c1S(=O)(=O)NC(=O)Nc1nc(OCC(F)(F)F)nc(N(C)C)n1	inactive
CN(C)C(=O)Nc1ccc(Cl)c(Cl)c1	inactive
CCN(Cc1c(F)cccc1Cl)c1c([N+](=O)[O-])cc(C(F)(F)F)cc1[N+](=O)[O-]	inactive

SMILES	outcome
CCOC(=O)[C@H](C)Oc1ccc(Oc2nc3ccc(Cl)cc3o2)cc1	inactive
CC(C)(c1ccc(O)cc1)c1ccc(O)cc1	inactive
CCCOC(=O)c1ccc(C(=O)OCCC)nc1	inactive
CSC(=O)c1cccc2nnsc12	inactive
S=C([S-])NCCNC(=S)[S-].[Mn+2]	inactive
Cc1nn(C)c(Oc2ccccc2)c1C=NOCc1ccc(C(=O)OC(C)(C)C)cc1	inactive
CCOC(=O)COc1cc(-n2ncc(C(F)(F)F)c(C)c2=O)c(F)cc1Cl	inactive
CCCOC(=O)NCCCN(C)C	inactive
COC(=O)c1c(Cl)nn(C)c1S(=O)(=O)NC(=O)Nc1nc(OC)cc(OC)n1	inactive
CCCCC(CC)CN1C(=O)C2C3C=CC(C3)C2C1=O (stereo not given)	inactive
CCCCOC(=O)C(C)Oc1ccc(Oc2ccc(C(F)(F)F)cn2)cc1 (stereo not given)	inactive
CC(C)(C)[C@@H](O)[C@@H](Cc1ccc(Cl)cc1)n1cncn1	inactive
CCOC(=O)C(C)Oc1ccc(Oc2nc3ccc(Cl)cc3o2)cc1 (stereo not given)	inactive
CCCCOC(=O)[C@@H](C)Oc1ccc(Oc2ccc(C(F)(F)F)cn2)cc1	inactive
CCCCOCCOCCOCc1cc2c(cc1CCC)OCO2	inactive
OB(O)O	inactive
COCCO	inactive
CCCCC(CC)COC(=O)c1ccccc1C(=O)O (stereo not given)	inactive
O=C(Nc1ccc([N+](=O)[O-])cc1Cl)c1cc(Cl)ccc1O	inactive
COc1nc(C)nc(NC(=O)NS(=O)(=O)c2ccccc2OCCCl)n1	inactive
